About 3,700 (7%) of roughly 53,000 sequences were called active. Only a selection was taken, and actives are over-represented in it overall. Unmarked numbers belong to inactive results.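 The calls were made as follows: active = gene knockdowns whose robust z-score for IL-1 alpha signal is at least 2 or at most -2, so actives lie on both sides; inactive = the rest.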

This experiment can be described thus: Components of the Cytosolic LPS Sensing Pathway: Gene Identification via Genome-wide siRNA Screen.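 Also: robust z of the log signal after scaling to non-targeting control siRNA wells of the plate.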 The note with it: RAW264.7 macrophages, IL-1a HTRF, actives lie on both sides, screened at 100 nM (by protocol), cells primed 5 h with Pam3CSK4 first. The method in brief: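 Three distinct siRNAs per gene were tested singly at 100 nM in RAW264.7 macrophages. Following Pam3CSK4 priming and 24 hour LipidA transfection, IL-1a secretion was read by HTRF.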
With GGAGCGAUUCACAAAUUACTT against Tapt1, the z-score was 3.05 (active). With GGUCUCACAGCAGUACUCATT against Clk4 the figure was -1.46; with GGUCUCAGACAAAGAUGAATT against Trmt10c, -0.239; with GGGUUCUGUGUAAAUGUAUTT against Gzma, 0.203. For GGUCUUGUGCAUAAAACAGTT against Ece2, the z-score was -1.06. The value for GCAGUGAGACUUUUAAUAGTT against Snx17 was 0.284. With GGGAGGACAUCCAGACAAUTT against Fam13b the figure was -0.305; with GGCUGCCUUCAUCUUUUCUTT against Fth1, 0.873; with GCUCUACUGCUUCUUAGUCTT against Olfr965, -2.4 (active). The value for GCACAUAUCACGCUACCUGTT against Lrrc75b was -0.0605; that for GGAGACCUUCCAGAACACATT against Mesd was 2.38 (active). Consider CCCAUGAUAAUGAAUUAGCTT against Olfr378, for which the z-score is -0.537.

Turning to GGAGAAGCAUGGCUAUAACTT against Rcor2, the z-score was -0.393.

Consider GCAACCUCUCCUCUCUAGATT against Olfr15, for which the z-score was -1.11. The value for GGAAAAUGGAGCUGUGCUCTT against Prelid3a was 0.298; that for CGAGAAGGGAUUUUAGAAGTT against A830018L16Rik was -0.92; that for GGGAUUUCGAGAGACUAGCTT against Dock9 was -0.487. Turning to CGAGAUGUCCCAGAAUCAUTT against Wdr75, the z-score is -2.26 (active). With CCAUCGGGAUUGACUAUGGTT against Dnajc27 the figure was -0.878; with CGUAGUACCCAUGAAUUACTT against Adora2a, 4.87 (active).

For the sequence GGAAGAAAACAUUUAGCCCTT against Mmd2, the z-score was 0.504.

Regarding GGCAGUCUUGUCCCUUGUATT against Myl12a, the z-score was -0.74. The value for GGAUCUUCUGGAUAGAAUGTT against Prc1 was 1.16.

Take UGGCUGAUAUGAAGGUCUGTT against Krtap31-2: the z-score was 0.154. The value for GCUGGCGGAGCAAACUCAATT against Foxd3 was 0.756; that for “GGUCGUUAUCACUCUCUAUTT against Pkd1l3” was 3.34 (active); that for GCAUCAUACCACUGUGUUUTT against Obox1 was -1. Regarding GGGCAACACAGGACAUCUATT against Amot, the z-score is -0.35.

In the case of GGUAAUGGAAAUGAACAAATT against Zfp353-ps, the z-score was 0.381. As for GUCACAGAAAGCUUAGUCCTT against Olfr427, the z-score was -2.93 (active).

On to GGAGGAUCACCCAUCAAAUTT against Oxct1, for which the z-score was -0.083. With GGUACUGACGCAUCUGAGGTT against Spata5l1 the figure was 1.53; with CCAGAGUCUUUGGUAAUGCTT against Krtap3-3, 1.07. With GGAGACUGUCUAAUAAAAATT against Medag the figure was 0.0572; with CCUCAUGCAGCUCAAUCUATT against Prelp, -2.41 (active).

For GGUAAAAUGAUCCUUAGAATT against Pcdh15, the z-score was 0.145.

For CCUCUUAUCUCGAACAUUATT against Dsn1, the z-score was 0.95.

On to GCUUGAUGACUCUAAACCUTT against Runx2, for which the z-score is 1.29.

On to GGCGAAAUCUGCUAGAGUATT against Tppp3, for which the z-score is 2.3 (active). With CCUUCUUGAAAACUCCAAGTT against Lum, the z-score was -0.862. For GCAGUCACCUUCAAAAAAATT against Zfp960, the z-score is 1.08. As for GGUGAAAGUACUGAGGAAGTT against Rlim, the z-score was 2.45 (active). As for GCUAAAUUACACAUUGACCTT against Vcam1, the z-score is 0.226. With CCAAUUUGACCCAUACUAUTT against Crtc2, the z-score is 1.61.

As to GGGUCUCUAUGGAAUCAAUTT against Ldha, the z-score is 2.83 (active). Consider GGAGAGAAAGAACUGGAAATT against Fam78a, for which the z-score is 0.357. Regarding GGUAGAGAUGUACAUUUGGTT against Chrdl2, the z-score is -1.72. The value for GGCACAUUAGUAGAACACATT against Sorcs2 was -0.243. The value for GGCAACUAUAAGUACAUAGTT against Gsta3 was 3.87 (active); that for GGCCGUUUUUUGGCAUCGUTT against Acss1 was -1.71. The value for GGGUUCAUUUUUGGCUUUCTT against Serpina3m was 0.0735; that for GGGCCAAGGAAGAACUUCATT against Clec12a was -0.655. Turning to GACCUUCGACACCGACAAATT against Rtl8c, the z-score is 3.29 (active). With “GGAAACAACCCAAAGAAUCTT against Slc12a8” the figure was -0.343. The value for CCUUUGCCUUCAGUUUUAUTT against Pramel20 was 0.864; that for GGACAGCUGGACCUAAAGGTT against Slco4a1 was -0.417; that for CGUUAAAUGGCAGUACAGATT against Qk was 0.388. The value for GCUGGAAACCCGUAUACUATT against Krt23 was 2.16 (active); that for GCUCAUCGGAGAGUUCUAUTT against Ube2h was 0.594; that for GCGAGUUCGGAAGAAGUAUTT against Ddx41 was -0.198. In the case of GGUGGAAUUGAAGAGUUCATT against Rcor3, the z-score is 0.24. With GGAGAAGAAGGGAAAGCAUTT against Tub the figure was -1.4; with GCUCUACAUCGAAUUGCUGTT against Lig4, 4.14 (active). For the sequence CCCUAUAAAGAGAAAUUGGTT against Zfp663, the z-score was -0.166.

In the case of GCCUGUUCGGGAAUCUUACTT against Olfr297, the z-score is 2.42 (active). The value for GGUGGAAGAGGAGAGUGAATT against Ncl was -0.284. With GCAGACAAUAUCUCUGAAUTT against Olfr459 the figure was -0.942; with GGUUCAAGGGCCAGAUCCUTT against Rpl32, 0.887. Consider GCCAUUUGAAGGCUUUUGUTT against D130079A08Rik, for which the z-score was -0.555. With “GCAAUGGUUGAAGAAAUUUTT against Tnip3” the figure was 0.69; with GCGGCAGUAAAUUGUGAGGTT against Grin3b, 1.4. With CGAGUGUUCCUCCAAGUGCTT against Fhl5 the figure was 0.384; with GGUCUUUGAGUCUACACAGTT against Pde4dip, -2.52 (active); with GGUAAGUUAAAUGAUGACATT against Ccdc148, -0.896. With GCAGCCAAGUGGGUAACUUTT against Nicn1 the figure was 0.474; with AGGAAUGCCCAGGUCUCAGTT against Lst1, -1.07; with GGCGAAAUGAACACAAAGCTT against Edf1, 0.983.

In the case of GGAAGUGUAUUCAAGAAGUTT against Tapt1, the z-score is 3.02 (active).

For CCAAAAAAUCCUAUACUCUTT against Cdh8, the z-score is 1.42.

Regarding CCUUCAUUCUCAUUGGCAUTT against Olfr591, the z-score was -0.163.

As for “GGAGUUGAUAAUAUGGUGGTT against Uck1”, the z-score was 0.712. Turning to GGGUUACCAGACUAACAAATT against Stfa3, the z-score was 0.763.

Consider CGCCAAUGUGAUUAAACUATT against Mak, for which the z-score is 2.01 (active). On to GGAGGUCAUCAACGUGCUATT against Nucb1, for which the z-score is -0.339. The value for GCUACGGAUGCUUUUCAAATT against Ube2i was -0.351. In the case of GGCCAUCUCUUCUACUGUATT against Glt28d2, the z-score is 0.0935.

GGGCUGACCAGUUUGAGUATT against Polr2h: the z-score is -2.7 (active). As for GGCUUUCACCUUAAUUGAUTT against Fntb, the z-score is -0.296. With GGGAGAACACAUCUACUGATT against Slamf6 the figure was -1.17. The value for GGUAUACUAACUUUUAAGGTT against Fmo1 was -0.228.

As for GGAGAAAACACAAUGUCUUTT against Limd1, the z-score was 0.441. The value for GGAAAAUGUUGAAGUGGAATT against Ndufa5 was -0.805; that for CCCACAGUAAAUUCAACGGTT against Gm5069 was 0.00754. Turning to GCUGAUAACCUGAUCAACGTT against Nars, the z-score is 0.0406. The value for GGGAUUCCACGGAUACUGUTT against Rnase13 was -0.858; that for GGAGCAACUACAAACAUCUTT against Acss2 was 2.35 (active); that for GGAAGACAUAUUAACUACUTT against Gpr37 was 0.544. Regarding GCGACUCCCACAUACUCAGTT against Muc19, the z-score is -0.215.

For CCUAGCAUGUUUCUUGCUATT against Rnft2, the z-score is 0.46.

Take GGACAGAGGACAAGCAGAATT against Ghrl: the z-score was -0.532.

For GGAUUUGUCAAUGCAAUAATT against Olfr1012, the z-score is -2.68 (active). With GCUGUACAGUCAAUACCUGTT against Abhd17a the figure was 1.2; with GCUCAUUGGGAUCAUUGGUTT against Fancd2, 1.45.

Take CCUACUGGUUGAAAAUAUUTT against Tceanc2: the z-score was 1.16. With GGCAAGGAUUUUUCUACCUTT against Tslp the figure was -0.555. With GCUACUAAAUUCUGUUUUGTT against Nol4l the figure was 0.325; with GGUUAGUAUGUAGCUCCCATT against Olfr982, -0.401; with GCCAAGCUUACUCAGAUUUTT against Mslnl, 2.45 (active).

The record behind these values is PubChem BioAssay AID1508600 (Functional Genomics Laboratory (NCATS/FGL), 2020).
